mHTT CaM bind: disrupts binding of mutant huntingtin to calmodulin. P42858. AlphaScreen His-mHTT/GST-CaM binding, luminescence. inhibition, % at 15 µM. 190,000 tested, 3.6% active. AID 1671202
Pf apPOL inh: Pf-apPOL DNA polymerase inhibition | Recombinant Pf-apPOL, molecular beacon fluorescence, 1.5 h | inhibition, % at 10 µM | 210,000 tested, 0.25% active | AID 1794808
Hits are given with their value; n = inactive; x = no result shown. Most compounds without a hit are left out; they make up all but 3.5% or so of the library. No stated cut-off is given here; in the data, active means inhibition above about 50%; inactive means the rest.

SMILES	mHTT CaM bind	Pf apPOL inh
CCOc1ccc(S(=O)(=O)N=C2C=C(Nc3cccc(C)c3)C(=O)c3ccccc32)cc1	82	n
COc1ccc(OC)c(NC(=O)c2c(N)sc3c2CCCCC3)c1	64.5	n
CCc1nc2c(NC(=O)c3ccc(C(F)(F)F)cc3)cccn2n1	54	n
COc1c(C(=O)N2CCN(c3ccccc3)CC2)sc2ccc(F)cc12	60	n
Cc1csc2ncnc(N3CCN(C(=O)Nc4ccc(Cl)c(Cl)c4)CC3)c12	x	n
COc1cccc(C2=NC(C)(CC(C)C)NC(c3ccccc3O)C2)c1 (configuration not stated)	98	n
O=C(c1ccc([N+](=O)[O-])cc1)N1N=C(C(F)(F)F)CC1(O)c1ccncc1 (configuration not stated)	n	n
Cc1ccc(/C=C2\SC(N3CC(C)OC(C)C3)=NC2=O)o1 (configuration not stated)	n	n
CCOc1c(Br)cc(/C=C2\C(=O)NN(c3ccc(F)c(Cl)c3)C2=O)cc1OC	81	n
COc1ccc(Cl)cc1N1CCN(C(C)C(=O)Nc2ccc(C)cc2)CC1 (configuration not stated)	98.7	n
O=c1c2c3c(sc2nc2c4ccccc4cnn12)CCCC3	n	n
CC1C(=O)N(Cc2cn(CC3CCCCC3)nn2)CCS(=O)(=O)N1Cc1ccc(-c2ccccc2)cc1 (configuration not stated)	73	n
O=C(CSc1nc2[nH]ncc2c(=O)n1-c1ccc(F)c(Cl)c1)N1CCCc2ccccc21	n	n
O=C(Nc1ccc(F)c(Cl)c1)N1CCC(n2c(-c3ccco3)nc3cccnc32)C1 (configuration not stated)	n	n
CCC(=O)Nc1cccc(-c2noc(C3CCCN(C(=O)c4ccccc4C)C3)n2)c1 (configuration not stated)	n	n
COc1cc(CNc2ccc3cn[nH]c3c2)ccc1O	n	n
Cc1cc(C)c2ccc(NN)nc2c1O	85	n
COc1ccc(C(=O)N2CCCC(c3nc(-c4ccc(NC(C)=O)cc4)no3)C2)cc1OC (configuration not stated)	n	n
CCCCN1CCN(C(=O)c2cn3ccccc3n2)CC1	n	n
CCN(CC)c1ccc(CN2CCN(c3ncccn3)CC2)cc1	n	n
O=C(Cc1ccccc1)NC(c1ccccc1)c1ccc2cccnc2c1O (configuration not stated)	100	n
Cc1cc2n(n1)CCC(=O)N2CCCC(=O)NCc1ccc(C)o1	n	n
O=C(Nc1ccccc1F)Nc1ccccc1NC(=O)c1ccccc1Cl	n	n
CN(C)C=C1SC(=O)N(c2ccccc2)C1=O	x	n
NCCNc1ccc([N+](=O)[O-])cc1	n	n
SMILES	mHTT CaM bind	Pf apPOL inh
Cc1ccc(NC(=O)NCc2ccnc(N3CCSCC3)c2)cc1	n	n
COc1cccc(C2CC(c3ccc(Cl)cc3)=NC(C(C)C)N2)c1O (configuration not stated)	n	n
COc1ccc(NC(=O)c2cc(C)n3nc(C)cc3n2)c(C)c1	n	n
CCCCOc1cccc(C(=O)Nc2nnc(-c3ccco3)o2)c1	60	n
O=C(Cc1csc(NC(=O)c2cnccn2)n1)Nc1nc(-c2cccnc2)cs1	99.5	55.0
CC1Cc2nc(SCC(=O)NCc3ccccc3)n(C)c(=O)c2S1 (configuration not stated)	n	n
Cc1ccc2cccc(SCc3ccc([N+](=O)[O-])cc3)c2n1	n	n
N#CC1=C(N)N(c2ncn[nH]2)C2=C(C(=O)CCC2)C1c1ccc(Cl)cc1Cl (configuration not stated)	n	n
CCC(C)N1COc2ccc3c(=O)c(Oc4ccccc4OC)coc3c2C1 (configuration not stated)	n	n
COc1ccc(C2C(C(=O)Nc3ccc(Cl)cc3)=C(C)Nc3ncnn32)cc1Br (configuration not stated)	n	n
COc1cccc(N2CC(C(=O)NCC3(c4ccc(F)cc4)CC3)CC2=O)c1 (configuration not stated)	n	n
COc1cc2c(cc1OC)C(COc1ccc(F)cc1)N(C(=O)c1ccc(F)cc1)CC2 (configuration not stated)	57.0	n
COc1ccc(NC(=O)C2CC(=O)N(c3ccc4c(c3)CCN4C(C)=O)C2)cc1Cl (configuration not stated)	n	n
Cn1c(CC2CCN(C(=O)c3ccccc3)C2)nc2cccnc21 (configuration not stated)	n	n
CN(C)c1cccc(C(=O)N2CCN(C(=O)C3CC3c3ccc(F)cc3)CC2)c1 (configuration not stated)	n	n
CC(C)(Oc1ccc(Cl)cc1)C(=O)N1CCN(c2cccc(Cl)c2)CC1	n	n
O=C1/C(=C/c2cc([N+](=O)[O-])ccc2O)Sc2ccccc21	73.0	n
